We go through eight molecules from PubChem BioAssay (NCI).

Common to all, as to experiment: NCI-60 one-dose screen, 48 h (100 = growth as untreated, 0 = no growth, -100 = all killed)
What all share (settings): 10 µM unless noted

Test [1] concerns NCI-H23 lung.
The test system of test [2] is NCI-H226 lung.
Test [3] relates to NCI-H322M lung.
In test [4] the test system is HOP-62 NSCLC.
For test [5], the system named is NCI-H460 lung.
The subject of test [6] is HOP-92 NSCLC.
Test [7] deals with NCI-H522 lung.
Test [8] has as its system A549/ATCC NSCLC.
For test [9], the system named is 786-0 renal.
Test [10] deals with DU-145 prostate.
The test system of test [11] is K-562 leukemia.
Test [12] concerns MALME-3M melanoma.
The subject of test [13] is MDA-MB-231 breast.
Test [14] relates to RXF 393 renal.
In test [15] the test system is SF-268 CNS.
Test [16] has as its system SF-295 CNS.
Test [17] deals with SF-539 CNS.
Test [18] has as its system UACC-257 melanoma.
The test system of test [19] is M14 melanoma.
Test [20] concerns COLO 205 colon.

About 83,000 compounds went through this panel and 20% of them were active in at least one assay; those are over-represented in the sample as a whole.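 Values shown are percent growth following 48 h exposure of cells in 96-well plates to a single concentration of compound; below 10 was considered active.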 Unmarked numbers belong to inactive results. The source made the active and inactive calls.

As for `Cn1cnc2c(F)c(Nc3ccc(Br)cc3Cl)c(C(=O)NOCCO)cc21`, the growth in test [1] is 25.7%; in test [2] it was 55.3%; in [3], 11.2%; in test [4], 28.6%; in test [5], 60.2%; in [6], -0.548% (active). In addition, the growth in [7] is 44.4%; in [8] it was 35.8%; in test [9], 71.1%; in [10], 69.6%; in test [11] it was 47.2%; in test [12], -16.2% (active). In addition, the growth was 24.7% in [13]; 14.7% in test [14]; 77.2% in [15]; 82.8% in [16]; 69% in test [17]; -21.2% (active) in test [18]. For the same molecule, in [19], the growth is 6.05% (active).

With `C=CC(=O)Nc1cccc(Oc2nc(Nc3ccc(N4CCN(C)CC4)cc3)nc3ccsc23)c1`, the growth is 32.2% in test [1]; -2.55% (active) in [2]; 4.69% (active) in test [3]; -62% (active) in test [4]; -59.8% (active) in test [5]; -70.8% (active) in test [6]. The growth in test [7] is -77.1% (active); in test [8], -74.1% (active); in [9], -84% (active); in test [10], -48.4% (active); in test [11] it was -25.6% (active); in test [12] it was -84.2% (active). Besides, the growth in test [13] is -58% (active); in test [14], -83.9% (active); in test [15] it was 3.11% (active); in test [16], 23.9%; in test [17] it was -92.9% (active); in test [18] it was -80.8% (active). In addition, in [19], the growth was -81% (active).

Regarding `CN(C[C@@H]1COCCO1)S(=O)(=O)Nc1ccc2ccc3ncc(-c4cnn(C)c4)cc3c(=O)c2c1`, the growth in [1] was 30.6%; in test [2] it was 40.9%; in test [3], 26.3%; in test [4], 36.4%; in test [5], 35%; in [6] it was 16.9%. Moreover, the growth is 11.2% in test [7]; 48.1% in test [8]; 41.3% in test [9]; 44% in [10]; 39.5% in test [11]; 46% in test [12]. Besides, the growth is 49.5% in [13]; -2.79% (active) in [14]; 35% in test [15]; 19.3% in [16]; 0.172% (active) in test [17]; 69.3% in test [18]. For the same molecule, in test [19], the growth is 35.3%.

As to `Cc1cc(N2CCCC2)nc(N(CCCNc2ccnc3cc(Cl)ccc23)Cc2ccc3c(c2)OCO3)n1`, the growth was 20.9% in test [1]; 50.4% in test [2]; 8.23% (active) in [3]; -17.4% (active) in [4]; 5.83% (active) in test [5]; -36% (active) in test [6]. Moreover, the growth was -28.1% (active) in [7]; 13.2% in test [8]; -88.8% (active) in test [9]; 27.9% in test [10]; -15.4% (active) in test [11]; -76.9% (active) in test [12]. Further, the growth is 4.2% (active) in test [13]; -66.1% (active) in [14]; 31.2% in [15]; -62% (active) in test [16]; -90.5% (active) in [17]; -83.4% (active) in [19].

Consider `O=CC(OC(=O)c1ccccc1)C(OC(=O)c1ccccc1)C(COC(c1ccccc1)(c1ccccc1)c1ccccc1)OC(=O)c1ccccc1` (stereo unspecified), for which the growth in test [1] is 51.3%; in test [2], 76.4%; in test [3] it was 97.1%; in [4] it was 99.8%; in [5], 89.2%; in test [6], -54.6% (active). The growth in test [7] is 40.4%; in test [8], 97.5%; in test [20], 57.2%; in test [10], 86%; in [12] it was 67.9%; in test [13], 48.4%. In addition, the growth in test [15] is 38.5%; in test [16], 93.5%; in test [17] it was 76.5%; in test [19], 53.4%.

As to `COc1ccc(C2OC(c3cc(-c4cc5ccccc5o4)nn3-c3ccccc3)=NN2C(C)=O)cc1` (stereo unspecified), the growth is 92.5% in test [1]; 91% in [2]; 97.9% in test [3]; 91.4% in [4]; 104% in test [5]; 74.1% in test [6]. Besides, the growth in [7] is 83.4%; in test [8], 102%; in test [9] it was 92.9%; in [10], 101%; in [11], 93.1%; in test [12], 107%. Further, the growth in [13] was 95.9%; in test [15], 97.7%; in [16], 100%; in test [17], 98.6%; in test [19], 99%.

With `COc1ccc(F)c(F)c1C(=O)c1cnc(NC2CCN(S(C)(=O)=O)CC2)nc1N`, the growth in test [1] is -36.5% (active); in [2] it was 3.23% (active); in test [3], 2.76% (active); in test [4] it was -24.7% (active); in test [5], 3.3% (active); in [6], -8.59% (active). For the same molecule, the growth is -29.5% (active) in test [7]; 3.28% (active) in test [8]; 14.4% in [9]; 10.3% in test [10]; 5.89% (active) in test [11]; -28.3% (active) in test [12]. For the same molecule, the growth was 2.97% (active) in test [13]; -62% (active) in [14]; 6.42% (active) in test [15]; 8.69% (active) in test [16]; -33.8% (active) in test [17]; -28% (active) in test [18]. Further, in test [19], the growth was -23.6% (active).

For the molecule `C[C@]12O[C@H](C[C@]1(O)CO)n1c3ccccc3c3c4c(c5c6ccccc6n2c5c31)CNC4=O`, the growth is -58.3% (active) in test [1]; -68.8% (active) in test [2]; -32.1% (active) in test [3]; -63% (active) in test [4]; -61.3% (active) in test [5]; -26.3% (active) in test [6]. For the same molecule, the growth in test [7] is -56.2% (active); in test [8], -29.9% (active); in test [9], -87.5% (active); in test [10], 3.57% (active); in [11], 4.93% (active); in [12], -85.3% (active). Moreover, the growth in test [13] was -44.2% (active); in test [14], -90.2% (active); in test [15], -45.5% (active); in test [16] it was -83.8% (active); in [17] it was -96.6% (active); in test [18] it was -77.2% (active). Moreover, the growth in test [19] is -56.4% (active).
